Data taken from PubChem BioAssay (Tox21).
Results filed as inconclusive are left out. Entries that show only a call come without a potency. The source holds several records for some structures; these can differ, active in one and inactive in another. Active and inactive are the calls of the source. Calls come from the whole dose curve.

target: Acetylcholinesterase (Homo sapiens) (UniProt P22303); assay: Acetylcholinesterase (AChE) small molecule antagonists: fluorescence cell-based qHTS assay (AID 1347398); settings: SH-SY5Y cells; Potency: AChE activity; outcome: AChE activity; series mostly up to 115 µM; note: nearly all actives have a fitted effect of over 50% in size
Outline: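 Fluorimetric cell-based assay: intact SH-SY5Y cells, 30 min compound preincubation at 37 C, acetylthiocholine substrate with thiol probe Thiolite Green, 40 min RT development, fluorescence 490/520 nm.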
Potency is the fitted concentration of half-maximal effect.

Acetylcholinesterase (Homo sapiens), sequence (P22303 whole entry, looked up): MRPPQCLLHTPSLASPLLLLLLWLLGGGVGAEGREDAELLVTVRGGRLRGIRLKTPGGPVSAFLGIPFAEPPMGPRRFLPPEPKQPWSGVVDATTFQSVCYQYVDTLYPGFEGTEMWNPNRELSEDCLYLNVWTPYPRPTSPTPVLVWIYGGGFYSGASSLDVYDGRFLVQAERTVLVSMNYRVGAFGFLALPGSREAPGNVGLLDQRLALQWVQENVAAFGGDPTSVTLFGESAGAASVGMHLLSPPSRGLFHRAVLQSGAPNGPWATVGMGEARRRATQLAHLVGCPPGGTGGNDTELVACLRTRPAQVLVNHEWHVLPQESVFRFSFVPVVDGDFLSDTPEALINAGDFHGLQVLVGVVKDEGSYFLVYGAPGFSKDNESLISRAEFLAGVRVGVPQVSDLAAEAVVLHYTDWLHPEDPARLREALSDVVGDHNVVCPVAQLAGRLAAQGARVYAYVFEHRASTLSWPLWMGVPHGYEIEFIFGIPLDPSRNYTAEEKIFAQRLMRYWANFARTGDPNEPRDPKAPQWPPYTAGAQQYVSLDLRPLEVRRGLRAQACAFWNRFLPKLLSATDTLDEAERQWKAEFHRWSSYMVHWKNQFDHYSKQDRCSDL

Structure (SMILES)	Potency
CN(C)c1ccncc1	inactive
CS(=O)(=O)CCNCc1ccc(-c2ccc3ncnc(Nc4ccc(OCc5cccc(F)c5)c(Cl)c4)c3c2)o1	inactive
O=P(O)(OCc1ccccc1)OCc1ccccc1	inactive
CCOC(=O)COc1ccc2c(C)c(CCN(CC)CC)c(=O)oc2c1Cl	6.92 µM (active)
O=CCCCC=O	inactive
O=C(O)CNC(=O)c1ccc(CO)o1	inactive
CCN=C1C=CC(=C(c2ccc(N(CC)CC)cc2)c2ccc(N(CC)CC)cc2)c2ccccc21	39.7 µM (active)
CO[C@H]1O[C@H](CO)[C@@H](O)[C@H](O)[C@H]1O	inactive
CC(=O)Oc1c(C)c(C)c2c(c1C)CC[C@@](C)(CCC[C@H](C)CCC[C@H](C)CCCC(C)C)O2	inactive
CC(=O)Nc1ccc(S(=O)(=O)Nc2ccc([N+](=O)[O-])cc2)cc1	inactive
CC(C)(C)N	inactive
CO[Si](OC)(OC)c1ccccc1	inactive
C=C1[C@H]2CC[C@@H]3[C@H]2C(C)(C)CCC[C@]13C	inactive
OC[C@H]1O[C@@H](OCCc2ccc(O)cc2)[C@H](O)[C@@H](O)[C@@H]1O	inactive
CC(C)CCCCCCOC(=O)c1ccc(C(=O)OCCCCCCC(C)C)c(C(=O)OCCCCCCC(C)C)c1	inactive
CCc1nc(N)nc(N)c1-c1ccc(Cl)cc1	inactive
CC1(C)SC(C)(C)SC(C)(C)S1	inactive
CN1CCc2cccc3c2[C@H]1Cc1ccc(O)c(O)c1-3	64 µM (active)
CC(C)(C)CCCCCCOC(=O)c1ccccc1C(=O)OCCCCCCC(C)(C)C	inactive
C[Si](C)(C)O[Si](C)(C)C	35.4 µM (active) and inactive

Structure (SMILES)	Potency
Cc1c(O)cccc1O	inactive
CCOc1ccc(N=Nc2ccc(/C=C/c3ccc(N=Nc4ccc(OCC)cc4)cc3S(=O)(=O)O)c(S(=O)(=O)O)c2)cc1	inactive
C/C=C(\C)C(C)=O	inactive
NC(=O)c1ncn([C@@H]2O[C@H](CO)[C@@H](O)[C@H]2O)n1	inactive
OC1CCCc2ccccc21 (stereo not given)	inactive
NC(=O)NNC(N)=O	inactive
CC1=CC(=O)CC(C)(C)C1	inactive
Cc1cccc(C(C)(C)C)c1O	inactive
CCCc1c(OCCCOc2ccc(OCC(=O)O)cc2)ccc(C(C)=O)c1O	inactive
CCN[C@H]1C[C@H](C)S(=O)(=O)c2sc(S(N)(=O)=O)cc21	inactive
CCN1CCCC1CN (stereo not given)	inactive
CCO[Si](CC)(OCC)OCC	inactive
C[C@@H]1CC(=O)NN=C1c1ccc(NN=C(C#N)C#N)cc1	inactive
Cc1ccc([N+](=O)[O-])c(N)c1	inactive
CCOC(=O)CC1(C)OCC(C)O1 (stereo not given)	inactive
O=C(O)c1c(Cl)ccc(Cl)c1Cl	inactive
c1ccc2c(c1)Cc1ccccc1-2	inactive
Nc1ccc(C(=O)N2CC3CC(CN(Cc4ccccc4)C3)C2)cc1	inactive
O=C(O)c1ccc(S(=O)(=O)N(Cl)Cl)cc1	inactive
CC1=C(/C=C/C(C)=C/C=C/C(C)=C/C(=O)Nc2ccc(O)cc2)C(C)(C)CCC1	13.8 µM (active)
